TRHR agonist = agonists of human TRH receptor. P34981. TRHR cells, calcium flux fluo-8, FDSS agonist mode. activation, % at 2 µM. actives 0.18% (n = 360,000); further: 0% is about no effect
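Agonist-mode FDSS calcium read (Ex 480/Em 530, 1 s cycles) in 1536-well TRHR cells with fluo-8 dye, after 10-cycle baseline and 23 nL compound addition; TRH at EC20 (10 nM final) added afterwards for the enhancer phase.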
D1 PAM = human D1 dopamine receptor positive modulation. P21728. HEK293 TREx D1 cells, calcium flux, dopamine EC20 potentiation. potentiation, % at 10 µM. actives 0.036% (n = 360,000). AID 504651; in the data active means potentiation above about 30%; further: 0% is about no effect
Target sequence (P21728 whole entry, looked up): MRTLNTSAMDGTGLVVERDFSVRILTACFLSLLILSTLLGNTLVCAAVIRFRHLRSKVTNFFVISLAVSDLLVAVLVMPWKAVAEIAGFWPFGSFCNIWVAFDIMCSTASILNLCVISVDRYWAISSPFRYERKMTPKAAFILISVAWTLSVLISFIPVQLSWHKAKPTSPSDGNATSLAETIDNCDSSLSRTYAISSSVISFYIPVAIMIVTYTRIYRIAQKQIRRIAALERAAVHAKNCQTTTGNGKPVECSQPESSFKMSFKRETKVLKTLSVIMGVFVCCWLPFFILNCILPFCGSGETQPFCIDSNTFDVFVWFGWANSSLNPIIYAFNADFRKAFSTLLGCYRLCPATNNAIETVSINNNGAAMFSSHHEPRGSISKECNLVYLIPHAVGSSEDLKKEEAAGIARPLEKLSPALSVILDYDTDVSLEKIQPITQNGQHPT
USP1-UAF1 inh = inhibitors of human USP1/UAF1 deubiquitinase | O94782 | recombinant USP1/UAF1, Ub-Rhodamine cleavage fluorescence | Potency, µM (highest dose often 57.1 µM), without a hit: at the top dose activity change, negative = inhibition, hits mostly inhibitors | actives 0.23% (n = 390,000) | AID 743255; active means well fitted inhibition curve with a large enough effect; inconclusive means small, poorly fitted or top-dose-only effect; inactive means no such curve, though single readings can be large or run the other way; further: potency means the concentration at half of the fitted maximal effect; on the % scale 0 is the no-effect control and ±100 the full control effect; nearly all actives have a fitted effect of over 60% in size
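High-throughput fluorogenic screen: 1nM USP1/UAF1 complex, Ub-Rho substrate 150nM final, 50mM HEPES pH 7.8 with 0.5mM EDTA, 0.1 mg/ml BSA, 1mM TCEP and 0.01% Tween-20.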
TRHR PAM = allosterically enhances the human TRH receptor; P34981; TRHR cells, fluo-8 calcium fluorescence, EC20 TRH enhancement; enhancement, % at 2 µM; actives 0.66% (n = 360,000); AID 493056; in the data active means enhancement above about 30%; further: 0% is about no effect
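Enhancer read-out: after compound pinning and an initial kinetic agonist-mode read, an EC20 of TRH (10 nM final) was injected and fluo-8 calcium signal (Ex 480/Em 530) followed at 1 s/cycle for 100 cycles in TRHR-expressing cells.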
D1 ag = human D1 receptor agonism. P21728. HEK293 T-REx D1 cells, calcium flux, agonist mode. activation, % at 2 µM. actives 1% (n = 360,000); further: 0% is about no effect
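Agonism was scored from calcium flux recorded over 180 s (1 read/s) after pintool compound addition, following a 10-cycle baseline. Cells were inducible force-coupled HEK293 TREx D1, plated overnight at 30 C and loaded with no-wash calcium dye.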
D1 antag = blocks dopamine activation of the human D1 receptor. P21728. HEK293 TREx D1 cells, calcium flux, dopamine EC80; active compounds read low. activity change, negative = inhibition, % at 10 µM. actives 3.2% (n = 360,000); in the data active means activity change below about -30%; further: on the % scale 0 is the no-effect control and ±100 the full control effect
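HEK293 T-REx cells expressing inducible, force-coupled D1 receptor; no-wash Ca dye, 30–90 min RT. Cmpd → 180 s read at 1 Hz → EC80 DA → 180 s read.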
Starred values were filed as active, the others as inactive; u = inconclusive; x = no result shown; ! = repeats disagree. Sampled rows, rich in hits. Any-hit rate of the full collection: about 4.4%. Unless noted, no stated cut-off is given here; in the data, active means activation above about 30%; inactive means the rest.

SMILES	TRHR agonist	D1 PAM	USP1-UAF1 inh	TRHR PAM	D1 ag	D1 antag
COc1cccc(Cn2c(=O)n(-c3cc(C)cc(C)c3)c(=O)c3oc4ccccc4c32)c1	1	-5	19%	-1	2	-11
CCC(CC)C(=O)Nc1cc(-c2cn3cccnc3n2)ccc1OC	0	-2	18%	-11	1	-6
O=C(Cn1nnc(-c2ccc(Cl)cc2)n1)NC1CC2CCC1C2 (configuration not stated)	0	-6	-15%	9	2	-34*
COc1ccc(CNC(=O)Cn2c(=O)nc(-c3ccccc3)c3cc(Cl)ccc32)cc1OC	-1	0	-23%	0	0	-5
S=C(NCCc1ccc(Cl)cc1)NC1CCCC1	0	-16	-8%	8	11	-4
Cc1ccc(SCCNS(=O)(=O)c2ccc3c(c2)OCCO3)cc1	0	-8	-15%	-2	10	-33*
CCOCCc1nn2c(=O)cc(COC(=O)C3CCCCC3)nc2s1	1	3	-1%	0	1	8
COc1ccc(OCC(=O)NNC(=O)c2cc3ccccc3o2)cc1	0	-7	1%	-1	0	-31*
S=c1nc(C2CCCCC2)[nH][nH]1	0	2	1%	4	1	-50*
CCOc1ccc(CCNC(=O)C2=C(C)C(=O)OC23CCCCC3)cc1	0	-3	-8%	10	2	-3
Cc1ccc(S(=O)(=O)/N=C2/C=C(Sc3ncn[nH]3)C(=O)c3ccccc32)c(C)c1	0	2	x	-3	0	17
CC(=O)c1cccc(N(CC(=O)Nc2ccccc2C(=O)N2CCCC2)S(C)(=O)=O)c1	0	-1	-27%	55*	5	-9
CC1(NC(=O)c2cccc(S(=O)(=O)N3CCCc4ccccc43)c2)CCS(=O)(=O)C1 (configuration not stated)	0	3	3%	-4	1	-83*
Cc1ccc(CCNc2nc3c(S(=O)(=O)c4ccc(C)cc4)nnn3c3ccsc23)cc1	1	-6	-11%	42*	0	-4
COc1ccc(CNCCC(c2ccc(OC(C)C)cc2)C(C)C)cc1OC (configuration not stated)	3	2	-14%	-1	35*	30
Cc1ccccc1NC(=O)Cc1nc(COC(=O)c2ccc(S(C)(=O)=O)c([N+](=O)[O-])c2)cs1	-1	-8	-3%	-4	5	-36*
CCCOc1ccc(N2C(=O)CC(N3CCN(c4nc5ccccc5s4)CC3)C2=O)cc1 (configuration not stated)	-1	3	-10%	3	3	-31*
N#Cc1cc2cc3c(cc2nc1SCC(=O)OC1CCCCC1)OCO3	2	6	u	-2	9	-32*
COc1ccc2c(Sc3ccccc3)c(C(=O)NCc3cc(Br)ccc3OC)[nH]c2c1	0	2	7%	1	4	8
COc1ccc(/C(C)=N/NC(=O)c2ccc(CSc3nncn3C)cc2)cc1	0	-4	-15%	1	3	-17
CC(=O)N/N=C/c1cc(C(C)(C)C)cc(/C=N/NC(C)=O)c1O	22	8	-20%	6	36*	-9
O=C(CBr)N1CCc2ccccc2C(c2ccccc2)C1 (configuration not stated)	-1	2	-12%	-8	0	-7
Oc1ccc(CNc2cccc(C(F)(F)F)c2)c2cccnc12	0	0	x	-3	6	7
Cc1cc(C)cc(N=Cc2ccc([N+](=O)[O-])s2)c1	0	1	13µM*	2	3	-2
Cc1ccc2nc(Nc3nc(-c4ccccc4)cc(=O)[nH]3)nc(C)c2c1	0	-6	-8%	-5	1	21
SMILES	TRHR agonist	D1 PAM	USP1-UAF1 inh	TRHR PAM	D1 ag	D1 antag
Cc1ccc(NC(=O)Nc2cccs2)c(C)c1	0	1	-14%	-2	11	-41*
O=C(COc1ccc2c(-c3ccccc3)cc(=O)oc2c1)NCc1ccccn1	1	1	5%	-6	4	-9
CN1CCN(C2=Cc3ccc(Cl)cc3Sc3ccc(F)cc32)CC1	1	-28	-11%	5	9	-91*
Clc1ccccc1-c1ccc2ncnc(NCc3cccs3)c2c1	2	-9	x	-3	15	-42*
CC1CCN(CCNC(=O)CN(C)S(=O)(=O)c2cccc3nsnc23)CC1	-1	-8	-13%	3	2	-31*
Cc1nn(C)c(C)c1N1C(=O)c2cccc3c(N)ccc(c23)C1=O	135*	6	25µM*	22	356*	-27
COc1cccc(NC(=O)C(Cc2ccccc2)NS(=O)(=O)c2ccc3c(c2)oc(=O)n3C)c1 (configuration not stated)	1	-2	-26%	1	3	-11
O=C(Nc1ccccc1)Nc1cccc(C(F)(F)F)c1	1	-2	-16%	-1	22	-37*
CC1=NN(c2ccccc2)C(=O)/C1=C\C=C1/N(C)c2ccccc2C1(C)C	12	-3	u	-12	68*	-19
O=c1c2c3c(sc2nnn1Cc1ccc(F)cc1)CCCC3	0	0	-12%	-5	-1	-2
O=C(COC(=O)c1cc(Cl)ccc1[N+](=O)[O-])Nc1cccc2ccccc12	-1	-1	-8%	-4	0	-4
COc1ccc(Cl)cc1NC(=S)NCCCN1CCCC1=O	-1	-3	-15%	1	3	-28
Cc1ccc(CN(Cc2ccco2)c2cnc(S(C)(=O)=O)nc2C(=O)Nc2ccc(Br)cc2)o1	-1	3	-18%	15	-3	12
COc1cccc(CNC(=O)Cc2c(C(=O)O)c(C)cn2C)c1	0	3	-9%	1	3	36
CCOC(=O)Cc1csc(NC(=O)c2cc(C)c(C)s2)n1	-1	-7	-17%	-11	9	-35*
Cc1ccc(-c2nc3sc(C(N)=O)c(N)c3c3c2CCCC3)cc1	0	-8	-21%	7	6	-14

Screening data from PubChem BioAssay.
